Test results reported in PubChem BioAssay (EPA / NIEHS).
Calls of active or inactive are those of the source. Rule for the calls: active = hit-call score of the fitted dose curve at least 0.9, where 1 is the maximum; inactive = score below 0.9.

Experiments:
[1] = ATG_GLI_CIS: Attagene CIS-FACTORIAL HepG2 Assay for human Zinc Finger Protein GLI1 (AID 2282945); conditions: HepG2, Attagene cis-factorial reporter mRNA, GLI element; actives raise or lower the signal
Summary of the method: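 HepG2 cells transiently transfected with cis-promoter multiplexed reporter units report endogenous transcription factor activity. After 24 h chemical exposure, reporter mRNA was quantified by RT-PCR, 6-FAM labelling, HpaI digestion and capillary electrophoresis, with bidirectional fitting against DMSO.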

[2] = ATG_GRE_CIS: Attagene CIS-FACTORIAL HepG2 Assay for human Glucocorticoid Response Elements (GRE) (AID 2282947); conditions: HepG2 GRE cis-reporter, Attagene multiplex mRNA; actives raise or lower the signal
Summary of the method: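 HepG2 cells transiently transfected with multiple cis-promoter reporter units measure endogenous TF activity; 24 h compound exposure. Reporter mRNA quantified by RT-PCR, FAM labelling, HpaI digestion and capillary electrophoresis; bidirectional fit vs DMSO baseline.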

[3] = ATG_ISRE_CIS: Attagene CIS-FACTORIAL HepG2 Assay for human Interferon Regulatory Factor 1 (IRF1) binding to an Interferon-Stimulated Response Element (ISRE) (AID 2282948); conditions: HepG2 ISRE cis-reporter (Attagene), mRNA transcription readout; actives raise or lower the signal
Summary of the method: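 Cell-based cis-reporter assay; HepG2; 24 h exposure; reporter mRNA by RT-PCR plus capillary electrophoresis fluorescence; activity in either direction scored relative to DMSO.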

[4] = ATG_M_32_CIS: Attagene CIS-FACTORIAL HepG2 Assay for M32 Transcription Factor (Internal Marker) (AID 2282949); conditions: HepG2 Attagene cis-factorial M32 reporter, mRNA; actives raise or lower the signal;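 note: background control marker of the multiplexed CIS panel rather than a real target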
Summary of the method: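 Internal background marker read-out: RT-PCR/capillary electrophoresis fluorescence of reporter transcripts from transiently transfected HepG2 cells after 24 h chemical exposure. Activity fitted bidirectionally relative to DMSO negative control.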

[5] = ATG_M_06_CIS: Attagene CIS-FACTORIAL HepG2 Assay for M06 Transcription Factor (Internal Marker) (AID 2282950); conditions: HepG2 Attagene CIS-FACTORIAL M06 internal marker reporter; actives raise or lower the signal
Summary of the method: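 Terse: HepG2, transient MRTU transfection (FuGene 6), 24 h dosing; total RNA, oligo(dT) RT, PCR, FAM label, HpaI cut, capillary electrophoresis; bidirectional fit vs DMSO baseline; background-control endpoint.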

[6] = target: Hypoxia-inducible factor 1-alpha (Homo sapiens) (UniProt Q16665); experiment: ATG_HIF1a_CIS: Attagene CIS-FACTORIAL HepG2 Assay for human Hypoxia Inducible Factor 1 (HIF1A) (AID 2282951); conditions: HepG2 Attagene cis-factorial HIF1a reporter transcription; actives raise or lower the signal
Sequence of Hypoxia-inducible factor 1-alpha (Homo sapiens) (Q16665 whole entry, looked up): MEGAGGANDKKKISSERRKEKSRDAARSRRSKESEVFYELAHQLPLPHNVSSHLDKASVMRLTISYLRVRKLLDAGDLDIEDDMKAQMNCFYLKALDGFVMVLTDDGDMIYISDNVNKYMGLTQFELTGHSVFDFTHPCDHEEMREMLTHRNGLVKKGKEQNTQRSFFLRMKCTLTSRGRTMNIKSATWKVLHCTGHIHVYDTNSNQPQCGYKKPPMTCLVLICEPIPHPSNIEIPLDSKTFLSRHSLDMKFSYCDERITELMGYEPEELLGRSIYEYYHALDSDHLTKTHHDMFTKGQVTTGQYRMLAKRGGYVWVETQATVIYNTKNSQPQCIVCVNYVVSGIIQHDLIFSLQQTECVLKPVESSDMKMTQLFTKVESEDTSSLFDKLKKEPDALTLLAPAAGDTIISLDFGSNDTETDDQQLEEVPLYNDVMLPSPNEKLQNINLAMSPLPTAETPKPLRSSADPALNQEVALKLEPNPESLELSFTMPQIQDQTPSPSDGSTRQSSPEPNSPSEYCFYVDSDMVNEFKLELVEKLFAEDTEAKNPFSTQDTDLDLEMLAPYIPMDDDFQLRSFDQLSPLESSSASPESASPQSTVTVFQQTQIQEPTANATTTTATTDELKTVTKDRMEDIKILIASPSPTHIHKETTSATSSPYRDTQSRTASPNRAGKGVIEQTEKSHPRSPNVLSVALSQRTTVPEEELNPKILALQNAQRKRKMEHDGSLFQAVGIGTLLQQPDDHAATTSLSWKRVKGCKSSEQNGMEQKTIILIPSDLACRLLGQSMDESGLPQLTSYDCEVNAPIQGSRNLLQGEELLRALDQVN
Summary of the method: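 HepG2 cells transiently transfected with multiple cis-regulated reporter transcription units measure endogenous transcription factor activity. After 24 h exposure, reporter mRNA is quantified by RT-PCR with 6-FAM labelling, HpaI digestion and capillary electrophoresis. Bidirectional fitting against DMSO.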

[7] = target: Hepatocyte nuclear factor 6 (Homo sapiens) (UniProt Q9UBC0); experiment: ATG_HNF6_CIS: Attagene CIS-FACTORIAL HepG2 Assay for human Hepatocyte Nuclear Factor 6 (HNF6) (AID 2282952); conditions: HepG2 Attagene cis-factorial HNF6 reporter transcription; actives raise or lower the signal
Sequence of Hepatocyte nuclear factor 6 (Homo sapiens) (Q9UBC0 whole entry, looked up): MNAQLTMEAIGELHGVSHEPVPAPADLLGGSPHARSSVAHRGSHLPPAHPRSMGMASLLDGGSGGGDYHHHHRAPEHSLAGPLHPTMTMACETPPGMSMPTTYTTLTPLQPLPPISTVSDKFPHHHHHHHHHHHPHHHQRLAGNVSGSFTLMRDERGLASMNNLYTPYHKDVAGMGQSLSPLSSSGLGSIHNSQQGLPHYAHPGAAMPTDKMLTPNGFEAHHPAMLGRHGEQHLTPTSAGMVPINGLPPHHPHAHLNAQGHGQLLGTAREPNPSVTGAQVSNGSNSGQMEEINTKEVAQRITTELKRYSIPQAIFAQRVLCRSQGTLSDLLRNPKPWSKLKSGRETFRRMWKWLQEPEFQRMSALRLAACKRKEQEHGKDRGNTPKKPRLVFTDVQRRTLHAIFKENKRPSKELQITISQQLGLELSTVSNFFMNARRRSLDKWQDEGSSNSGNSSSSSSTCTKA
Summary of the method: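 HepG2 cells transiently transfected with cis-element-driven multiple reporter transcription units, dosed 24 h; reporter mRNA quantified by RT-PCR, FAM primer extension, HpaI digestion and capillary electrophoresis; bidirectional fit versus DMSO baseline.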

[8] = target: Heat shock factor protein 1 (Homo sapiens) (UniProt Q00613); experiment: ATG_HSE_CIS: Attagene CIS-FACTORIAL HepG2 Assay for human Heat Shock Transcription Factor 1 (HSE) (AID 2282953); conditions: HepG2 HSE cis-reporter, Attagene RNA transcription; actives raise or lower the signal
Sequence of Heat shock factor protein 1 (Homo sapiens) (Q00613 whole entry, looked up, the tested form may be a part): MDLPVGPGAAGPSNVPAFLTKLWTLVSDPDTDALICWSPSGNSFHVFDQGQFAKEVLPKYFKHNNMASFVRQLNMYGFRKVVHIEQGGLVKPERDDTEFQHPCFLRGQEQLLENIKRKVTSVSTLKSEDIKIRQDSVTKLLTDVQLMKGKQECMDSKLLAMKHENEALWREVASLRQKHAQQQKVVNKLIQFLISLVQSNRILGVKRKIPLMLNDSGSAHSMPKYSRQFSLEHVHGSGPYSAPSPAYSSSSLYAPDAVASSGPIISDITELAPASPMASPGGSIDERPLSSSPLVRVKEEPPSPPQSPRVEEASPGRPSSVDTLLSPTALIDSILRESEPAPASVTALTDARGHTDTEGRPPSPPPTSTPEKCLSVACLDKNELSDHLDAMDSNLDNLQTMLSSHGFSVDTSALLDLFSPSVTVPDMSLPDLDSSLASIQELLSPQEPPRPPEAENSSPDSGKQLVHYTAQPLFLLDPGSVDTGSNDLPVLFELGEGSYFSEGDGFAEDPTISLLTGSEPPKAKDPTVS
Summary of the method: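 Read-out: fluorescence of reporter-specific RT-PCR fragments separated by capillary electrophoresis. HepG2 carrying transfected cis-element reporter units; 24 h dosing; activity fitted in both directions relative to DMSO baseline.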

[9] = ATG_MRE_CIS: Attagene CIS-FACTORIAL HepG2 Assay for human Metal Responsive Element (MRE) (AID 2282954); conditions: HepG2 MRE cis-reporter transcription, Attagene multiplex; actives raise or lower the signal
Summary of the method: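 HepG2 cells transiently transfected with multiple cis-element reporter units measure endogenous MTF1-driven transcription. After 24 h compound exposure, reporter mRNA is quantified by RT-PCR with 6-FAM labelling, HpaI digestion and capillary electrophoresis; bidirectional fits versus DMSO.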

[10] = ATG_PBREM_CIS: Attagene CIS-FACTORIAL HepG2 Assay for human Phenobarbital-responsive Enhancer Module (PBREM) (AID 2282955); conditions: HepG2 PBREM cis-reporter, Attagene multiplexed transcription; actives raise or lower the signal
Summary of the method: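 HepG2 cells transiently transfected with multiple cis-regulated reporter units measure endogenous transcription factor activity; 24 h compound exposure. Reporter mRNA quantified by RT-PCR, fluorescent labelling, HpaI digestion and capillary electrophoresis; bidirectional fit versus DMSO.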

[11] = ATG_PXRE_CIS: Attagene CIS-FACTORIAL HepG2 Assay for human Pregnane X Receptor Element (PXRE) (AID 2282957); conditions: HepG2 Attagene CIS-FACTORIAL PXRE reporter, mRNA; actives raise or lower the signal
Summary of the method: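 HepG2 cells transiently transfected with cis-regulated multiple reporter transcription units; endogenous factor activity measured as reporter mRNA 24 h after dosing. RT-PCR, fluorescent primer extension, HpaI digestion, capillary electrophoresis; bidirectional fit versus DMSO baseline.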

[12] = ATG_PPRE_CIS: Attagene CIS-FACTORIAL HepG2 Assay for human Peroxisome Proliferator-activated Response Element (PPRE) (AID 2282958); conditions: HepG2 PPRE cis-element reporter, Attagene transcription factor profiling; actives raise or lower the signal
Summary of the method: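 HepG2 cells are transiently transfected with multiplexed cis-promoter reporter units to report endogenous PPAR activity. After 24 h dosing, reporter mRNA is read by RT-PCR and capillary electrophoresis. Fitting is bidirectional against DMSO.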

[13] = ATG_RORE_CIS: Attagene CIS-FACTORIAL HepG2 Assay for human RAR-related Orphan Receptor Element (RORE) (AID 2282959); conditions: HepG2 Attagene cis-factorial RORE reporter, mRNA; actives raise or lower the signal
Summary of the method: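 HepG2 cells carrying transiently transfected cis-regulated reporter units; RORE-driven reporter mRNA quantified 24 h post-dosing by RT-PCR, 6-FAM primer extension, HpaI digestion and capillary electrophoresis. Bidirectional fit versus DMSO.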

[14] = ATG_Sox_CIS: Attagene CIS-FACTORIAL HepG2 Assay for human SRY-box transcription factor (SOX) (AID 2282960); conditions: HepG2 Attagene cis-factorial SOX reporter, mRNA; actives raise or lower the signal
Summary of the method: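 HepG2 cells transiently transfected with multiple cis-regulated reporter units, then dosed for 24 h. Reporter mRNA quantified by RT-PCR, fluorescent labelling, HpaI digestion and capillary electrophoresis; bidirectional fit versus DMSO.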

[15] = target: Transcription factor Sp1 (Homo sapiens) (UniProt P08047); experiment: ATG_Sp1_CIS: Attagene CIS-FACTORIAL HepG2 Assay for human Specificity Protein 1 (Sp1) (AID 2282961); conditions: HepG2 Sp1 cis-reporter transcription, actives raise or lower the signal
Sequence of Transcription factor Sp1 (Homo sapiens) (P08047 whole entry, looked up): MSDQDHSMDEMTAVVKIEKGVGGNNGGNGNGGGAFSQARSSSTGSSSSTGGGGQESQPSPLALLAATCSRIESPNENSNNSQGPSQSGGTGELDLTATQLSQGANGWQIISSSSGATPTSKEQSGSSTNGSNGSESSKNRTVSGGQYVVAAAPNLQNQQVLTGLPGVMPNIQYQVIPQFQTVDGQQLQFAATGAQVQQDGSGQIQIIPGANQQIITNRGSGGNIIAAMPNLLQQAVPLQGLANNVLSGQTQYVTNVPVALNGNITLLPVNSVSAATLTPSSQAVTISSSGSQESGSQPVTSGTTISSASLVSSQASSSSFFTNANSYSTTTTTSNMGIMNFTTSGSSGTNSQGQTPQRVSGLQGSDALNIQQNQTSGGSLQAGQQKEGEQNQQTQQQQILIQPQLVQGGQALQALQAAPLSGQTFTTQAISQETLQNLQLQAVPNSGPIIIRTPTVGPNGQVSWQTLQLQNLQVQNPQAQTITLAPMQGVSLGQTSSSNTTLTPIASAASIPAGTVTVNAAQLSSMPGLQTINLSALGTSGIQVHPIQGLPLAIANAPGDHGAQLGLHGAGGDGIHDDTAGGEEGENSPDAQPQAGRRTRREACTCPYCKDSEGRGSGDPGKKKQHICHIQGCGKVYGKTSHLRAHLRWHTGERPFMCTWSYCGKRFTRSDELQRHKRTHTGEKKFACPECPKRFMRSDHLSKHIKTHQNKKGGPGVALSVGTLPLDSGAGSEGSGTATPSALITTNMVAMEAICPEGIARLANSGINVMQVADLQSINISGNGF
Summary of the method: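 HepG2 cells transiently transfected with multiplexed cis-regulated reporter constructs, chemical exposure 24 h. Reporter mRNA quantified by RT-PCR with capillary electrophoresis; bidirectional fit relative to DMSO.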

[16] = ATG_SREBP_CIS: Attagene CIS-FACTORIAL HepG2 Assay for human Sterol Regulatory Element Binding (SREBP) (AID 2282962); conditions: HepG2 Attagene cis-factorial SREBP reporter, mRNA; actives raise or lower the signal
Summary of the method: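 mRNA induction of transfected cis-promoter reporters in HepG2 cells, 24 h post-dose. Detection: RT-PCR with 6-FAM-labelled products, HpaI digest, capillary electrophoresis. DMSO served as negative control and baseline.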

[17] = target: Signal transducer and activator of transcription 3 (Homo sapiens) (UniProt P40763); experiment: ATG_STAT3_CIS: Attagene CIS-FACTORIAL HepG2 Assay for human Signal Transducer and Activator of Transcription 3 (STAT3) (AID 2282963); conditions: HepG2, Attagene cis-factorial STAT3 reporter transcription; actives raise or lower the signal
Sequence of Signal transducer and activator of transcription 3 (Homo sapiens) (P40763 whole entry, looked up): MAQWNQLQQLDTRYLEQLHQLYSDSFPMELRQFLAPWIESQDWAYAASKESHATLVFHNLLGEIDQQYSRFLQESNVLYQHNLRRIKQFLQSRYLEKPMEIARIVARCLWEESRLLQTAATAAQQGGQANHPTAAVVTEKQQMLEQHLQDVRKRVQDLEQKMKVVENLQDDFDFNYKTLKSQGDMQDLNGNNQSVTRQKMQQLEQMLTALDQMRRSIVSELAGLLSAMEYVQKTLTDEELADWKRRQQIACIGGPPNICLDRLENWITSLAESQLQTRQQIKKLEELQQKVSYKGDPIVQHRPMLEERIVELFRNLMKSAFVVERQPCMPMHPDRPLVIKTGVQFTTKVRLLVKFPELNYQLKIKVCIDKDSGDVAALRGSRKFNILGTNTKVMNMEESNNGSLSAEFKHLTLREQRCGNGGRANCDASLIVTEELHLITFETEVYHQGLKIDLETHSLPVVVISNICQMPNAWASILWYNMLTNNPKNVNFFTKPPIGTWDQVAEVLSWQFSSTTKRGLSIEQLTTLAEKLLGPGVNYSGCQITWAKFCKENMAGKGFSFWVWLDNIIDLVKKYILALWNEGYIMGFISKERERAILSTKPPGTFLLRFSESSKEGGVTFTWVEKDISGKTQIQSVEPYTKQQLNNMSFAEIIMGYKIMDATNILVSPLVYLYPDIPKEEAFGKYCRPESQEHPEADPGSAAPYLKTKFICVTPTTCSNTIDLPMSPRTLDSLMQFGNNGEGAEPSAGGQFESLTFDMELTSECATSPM
Summary of the method: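 HepG2 cells transiently transfected with cis-element-driven multiple reporter transcription units; after 24 h chemical exposure, reporter mRNA measured by RT-PCR, 6-FAM primer-extension labelling, HpaI digestion and capillary electrophoresis. Bidirectional fitting versus DMSO baseline.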

[18] = ATG_TA_CIS: Attagene CIS-FACTORIAL HepG2 Assay for human TA Basal Promoter (AID 2282964); conditions: HepG2 Attagene CIS-factorial TA basal promoter reporter; actives raise or lower the signal
Summary of the method: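 Transfected HepG2, 24 h compound exposure; RNA → RT-PCR → FAM primer extension → HpaI cut → CE fluorescence. Gain/loss-of-signal fitted against DMSO negative control. Background-control readout.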

[19] = target: Paired box protein Pax-6 (Homo sapiens) (UniProt P26367); experiment: ATG_Pax6_CIS: Attagene CIS-FACTORIAL HepG2 Assay for human Paired Box 6 (PAX6) (AID 2282956); conditions: HepG2 CIS-FACTORIAL PAX6 reporter transcription, RNA readout; actives raise or lower the signal
Sequence of Paired box protein Pax-6 (Homo sapiens) (P26367 whole entry, looked up): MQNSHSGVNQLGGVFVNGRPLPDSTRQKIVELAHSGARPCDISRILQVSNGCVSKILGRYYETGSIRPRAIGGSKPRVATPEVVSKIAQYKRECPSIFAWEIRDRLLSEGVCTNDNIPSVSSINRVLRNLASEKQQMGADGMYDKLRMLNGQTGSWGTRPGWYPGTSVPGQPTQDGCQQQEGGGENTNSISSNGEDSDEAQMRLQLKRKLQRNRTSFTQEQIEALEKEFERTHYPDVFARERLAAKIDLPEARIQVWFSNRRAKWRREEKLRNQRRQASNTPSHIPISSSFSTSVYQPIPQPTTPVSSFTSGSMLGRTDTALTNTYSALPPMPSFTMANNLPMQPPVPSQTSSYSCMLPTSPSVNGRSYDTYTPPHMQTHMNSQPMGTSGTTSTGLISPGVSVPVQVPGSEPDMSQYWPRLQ
Summary of the method: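 Multiplexed cis-reporter HepG2 system; 24 h treatment; reporter mRNA read by RT-PCR/CE fluorescence; bidirectional fit vs DMSO.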

Measured: AC50

CCCC(C)C(=O)OCC (centres undefined)
not listed: [19]
inactive: all other assays above

C=C(C)OC(C)=O
not listed: [12] | [15]
inactive: all other assays above

COC(Cc1ccccc1)OC
not listed: [12] | [18] | [19]
inactive: all other assays above

CCCCCCC=O
active: [12] 81.6 µM
not listed: [10] | [13]
inactive: all other assays above

CCOC(=O)CC(=O)c1ccccc1
active: [11] 10.4 µM
not listed: [19]
inactive: all other assays above

O=C(C=Cc1ccccc1)OCCc1ccccc1
active: [3] 77.6 µM | [9] 40.4 µM | [11] 12.8 µM | [18] 53.9 µM
not listed: [12]
inactive: all other assays above

CC(=O)CC(=O)Nc1ccccc1C
not listed: [12] | [13]
inactive: all other assays above

C=CCOC(=O)c1ccc(C(=O)OCC=C)c(C(=O)OCC=C)c1
active: [11] 21 µM | [12] 14.8 µM | [13] 32.5 µM
not listed: [19]
inactive: all other assays above
